Test results published in PubChem BioAssay (NCATS).
Inconclusive results are not listed. Activity calls are given as the source filed them. Calls follow the shape of the dose curve; as a rule, active = well fitted cell-killing curve with a large enough effect; inconclusive = small, poorly fitted or top-dose-only effect, or effect the other way; inactive = flat fitted curve, though single readings scatter.

Tested on: PA-1
Assay: Primary qHTS to identify gynecologic anti-cancer compounds using libraries of approved drugs and bioactive compounds (AID 1345084); also: nearly all actives have a fitted effect of over 55% in size
Conditions: Gynecologic cancer cell panel viability, ATPlite luminescence, 48 h; series mostly up to 57.5 µM; activity change, negative = cytotoxicity: at the top concentration
In short: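 Cells, 1,000 per well, plated 16 h, then exposed 48 h at 37 C to compounds. Viability by ATPlite luminescence after 15 min at room temperature.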
% is scaled to controls: 0 for no effect and ±100 for the full control effect; potency is read from the fitted curve at half-maximal effect.

Structure (SMILES)	Potency	activity change, negative = cytotoxicity
CN1[C@@H]2CC[C@H]1CC(OC(=O)c1c[nH]c3ccccc13)C2 (stereo partly specified)	inactive	
CCCOC(C(=O)OC1CCN(C)CC1)(c1ccccc1)c1ccccc1		3.23% (inactive)
COc1cc2c(cc1OC)C(C(C(=O)N(CCc1ccc(OC)c(OC)c1OC)CCc1ccc(OC)c(OC)c1OC)c1ccccc1)=NCC2 (stereo unspecified)		2.02% (inactive)
Oc1c(Cl)cc(Cl)cc1Sc1cc(Cl)cc(Cl)c1O		0.0041% (inactive)
O=C1c2ccccc2C(=O)C1c1ccccc1		4.74% (inactive)
Cc1ccc(O)c2ncccc12		4.8% (inactive)
O=C(Nc1ccc(Oc2ccc(Cl)cc2)c(Cl)c1)c1cc(I)cc(I)c1O		4.05% (inactive)
O=C(OCC(O)CO)c1ccccc1Nc1ccnc2cc(Cl)ccc12 (stereo unspecified)		12.7% (inactive)
CCN1CCC[C@H]1CNC(=O)c1c(OC)ccc(Br)c1OC		0.342% (inactive)
CC(C)COC(=O)c1ccc(N)cc1		6.74% (inactive)
Oc1ccc(O)cc1		-6.28% (inactive)
O=C1OC(c2ccc(O)cc2)(c2ccc(O)cc2)c2ccccc21		14.7% (inactive)
NCCc1ccn[nH]1		4.11% (inactive)
CC(CCc1ccccc1)NCC(O)c1ccc(O)c(C(N)=O)c1 (stereo unspecified)		-1.85% (inactive)
CCCCC1=NC2(CCCC2)C(=O)N1Cc1ccc(-c2ccccc2-c2nn[nH]n2)cc1		-3.56% (inactive)
O=C(CCN1CCC(c2ccccc2)C1)c1ccc2c(c1)OCCO2 (stereo unspecified)		10.5% (inactive)
C=CCc1ccc(O)c(OC)c1		32.4% (inactive)
O=c1[nH]c(=O)n([C@H]2CCCO2)cc1F	inactive	
C[C@]12CC[C@H]3[C@@H](CCC4=CC(=O)CC[C@@]43C)[C@@H]1CC[C@@H]2C(=O)CO	22.4 µM (active)	
CC(=O)OCC(=O)NCCCOc1cccc(CN2CCCCC2)c1		3.86% (inactive)
OC[C@H]1O[C@@H](n2cnc3c(=S)nc[nH]c32)[C@H](O)[C@@H]1O	5.01 µM (active)	
CCCCOc1ccc(OCCCN2CCOCC2)cc1		-7.44% (inactive)
CC(C)n1nc(-c2cc3cc(O)ccc3[nH]2)c2c(N)ncnc21	4.47 µM (active)	
CCCN1CCCC[C@H]1C(=O)Nc1c(C)cccc1C		-0.284% (inactive)
CC(C)(C)NC(=O)[C@@H]1CN(Cc2cccnc2)CCN1C[C@@H](O)C[C@@H](Cc1ccccc1)C(=O)N[C@H]1c2ccccc2C[C@H]1O	inactive	
CC(Cc1cccc(C(F)(F)F)c1)NCCOC(=O)c1ccccc1 (stereo unspecified)		-1.79% (inactive)
